Molecules are shown by their SMILES. The panel holds about 79,000 compounds, 15% with a hit somewhere; the sample as a whole holds those more often. Values without a mark were called inactive. Calls of active or inactive are those of the source. No stated cut-off is given here; in the data, active means growth inhibition above about 70%; inactive means the rest.

Consider nine compounds from PubChem BioAssay (NCI).

Assay [1] is described as follows: NCI Yeast Anticancer Drug Screen. Data for the rad50 strain (AID 155).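 Further: 0% = growth of vehicle-only cultures of the same strain.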 Conditions: S. cerevisiae rad50 strain growth inhibition, hits give high values. The method in brief: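 DNA repair mutant yeast, compound exposure, growth read-out; inhibition is taken relative to vehicle.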
Assay [2] can be described thus: NCI Yeast Anticancer Drug Screen. Data for the mec2-1 strain (AID 157). Conditions: S. cerevisiae mec2-1 strain, hits give high values. In a few lines:
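Each compound was tested on mec2-1 yeast, a strain altered in DNA damage repair or cell cycle control. Growth inhibition is reported relative to vehicle.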

The nature of assay [3]: NCI Yeast Anticancer Drug Screen. Data for the sgs1 mgt1 strain (AID 161).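 Further: 0% = growth of cultures given vehicle only.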 Conditions: S. cerevisiae sgs1 mgt1 strain, hits give high values. The method in brief:
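Genetically altered yeast, compound exposure, growth inhibition relative to vehicle.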

Assay [4] is described as follows: NCI Yeast Anticancer Drug Screen. Data for the cln2 rad14 strain (AID 165).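 Further: 0% = growth equal to vehicle treated cultures.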 Conditions: S. cerevisiae cln2 rad14 strain, hits give high values. In a few lines:
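Test compounds were added to cln2 rad14 yeast cultures; inhibition of growth was then determined by comparison with vehicle treatment.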

Assay [5] is described as follows: NCI Yeast Anticancer Drug Screen. Data for the bub3 strain (AID 167). Conditions: S. cerevisiae bub3 mutant strain, hits give high values. The method in brief: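 In this screen, a yeast mutant lacking normal mitotic checkpoint function is challenged with compound. Relative growth versus vehicle gives the inhibition value.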
Assay [6] is described as follows: NCI Yeast Anticancer Drug Screen. Data for the mlh1 rad18 strain (AID 175). Conditions: S. cerevisiae mlh1 rad18 strain growth inhibition, hits give high values. In a few lines:
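Inhibition values reflect reduced growth of mutant yeast versus vehicle-treated controls following compound exposure; the mutations affect DNA damage repair.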

The mark [7] stands for this setting: at 5.0 µM (retest, dose inferred, filed as 0.5).
Where [8] appears, read: at 50.0 µM (retest, dose inferred, filed as 5.0).

For the compound `Cc1ccc(-c2c3c(cc4cc(C)ccc24)C(=O)OC3=O)cc1`, the growth inhibition in assay [1] (setting [7]) was 12%; in assay [1] (setting [8]), 26%; in assay [1] (at 50.0 µM) it was 14.8%; in assay [2] (setting [7]) it was -2%; in assay [2] (setting [8]), 12%; in assay [2] (at 50.0 µM) it was 6.85%. Also, the growth inhibition in assay [3] (setting [7]) was -1%; in assay [3] (setting [8]), 27%; in assay [3] (at 50.0 µM), 17.9%; in assay [4] (setting [7]), 4%; in assay [4] (setting [8]), 6%; in assay [4] (at 50.0 µM), 15.2%. In addition, the growth inhibition in assay [5] (setting [7]) is 1%; in assay [5] (setting [8]), 4%; in assay [5] (at 50.0 µM), 15.8%; in assay [6] (setting [7]), -2%; in assay [6] (setting [8]) it was 25%; in assay [6] (at 50.0 µM) it was 32.9%.
As to `COc1cc(C(=O)NC(CCC(=O)O)C(=O)O)ccc1N(C)Cc1cnc2nc(N)nc(N)c2n1` (configuration not stated), the growth inhibition was -4% in assay [1] (setting [7]); 66% in assay [1] (setting [8]); 89.8% (active) in assay [1] (at 50.0 µM); -3% in assay [2] (setting [7]); 93% (active) in assay [2] (setting [8]); 97.2% (active) in assay [2] (at 50.0 µM). Also, the growth inhibition was -7% in assay [3] (setting [7]); 44% in assay [3] (setting [8]); 83.8% (active) in assay [3] (at 50.0 µM); 2% in assay [4] (setting [7]); -10% in assay [4] (setting [8]); -21.4% in assay [4] (at 50.0 µM). In addition, the growth inhibition was -6% in assay [5] (setting [7]); -6% in assay [5] (setting [8]); 40.4% in assay [5] (at 50.0 µM); -51% in assay [6] (setting [7]); 29% in assay [6] (setting [8]); 74.1% (active) in assay [6] (at 50.0 µM).
With `COC(=O)c1cc(=O)n(-c2ccccc2OC)c(SC)n1`, the growth inhibition in assay [1] (setting [7]) is 2%; in assay [1] (setting [8]), 83% (active); in assay [1] (at 50.0 µM) it was 89.5% (active); in assay [2] (setting [7]), -1%; in assay [2] (setting [8]) it was 73% (active); in assay [2] (at 50.0 µM), 89% (active). The growth inhibition in assay [3] (setting [7]) was 8%; in assay [3] (setting [8]), 87% (active); in assay [3] (at 50.0 µM), 92.5% (active); in assay [4] (setting [7]) it was -8%; in assay [4] (setting [8]), 67%; in assay [4] (at 50.0 µM), 49.4%. Besides, the growth inhibition in assay [5] (setting [7]) is -5%; in assay [5] (setting [8]) it was 58%; in assay [5] (at 50.0 µM), 94.8% (active); in assay [6] (setting [7]), -2%; in assay [6] (setting [8]) it was 79% (active); in assay [6] (at 50.0 µM), 98.1% (active).
On to `CN(CC(=O)O)c1ncc2c(n1)-c1ccccc1OC2`, for which the growth inhibition in assay [1] (setting [7]) is 17%; in assay [1] (setting [8]), 13%; in assay [1] (at 50.0 µM), 48.6%; in assay [2] (setting [7]) it was 8%; in assay [2] (setting [8]), 12%; in assay [2] (at 50.0 µM) it was 57.1%. Further, the growth inhibition in assay [3] (setting [7]) is 6%; in assay [3] (setting [8]) it was 17%; in assay [3] (at 50.0 µM), -21%; in assay [4] (setting [7]), 14%; in assay [4] (setting [8]), 18%; in assay [4] (at 50.0 µM) it was -23.5%. The growth inhibition in assay [5] (setting [7]) was 12%; in assay [5] (setting [8]), 15%; in assay [5] (at 50.0 µM) it was -28.1%; in assay [6] (setting [7]) it was 14%; in assay [6] (setting [8]) it was 10%; in assay [6] (at 50.0 µM), -55.2%.
Turning to `O=C1/C(=C/c2ccccc2)CCCc2ccccc21`, the growth inhibition in assay [1] (setting [7]) is -2%; in assay [1] (setting [8]), 28%; in assay [1] (at 50.0 µM), 59.8%; in assay [2] (setting [7]), 7%; in assay [2] (setting [8]), 62%; in assay [2] (at 50.0 µM), 49.5%. Moreover, the growth inhibition in assay [3] (setting [7]) is 14%; in assay [3] (setting [8]) it was 79% (active); in assay [3] (at 50.0 µM), 86% (active); in assay [4] (setting [7]), -10%; in assay [4] (setting [8]), 14%; in assay [4] (at 50.0 µM) it was 19.7%. Also, the growth inhibition in assay [5] (setting [7]) was 10%; in assay [5] (setting [8]) it was 75% (active); in assay [5] (at 50.0 µM), 74.8% (active); in assay [6] (setting [7]), 10%; in assay [6] (setting [8]) it was 73% (active); in assay [6] (at 50.0 µM), 75% (active).
With `CCCCCCCCCCCC(=O)OCC1OC(n2cc(F)c(=O)[nH]c2=O)C(N)C(O)C1O` (configuration not stated), the growth inhibition in assay [1] (setting [7]) is 34%; in assay [1] (setting [8]), 34%; in assay [1] (at 50.0 µM), 90.2% (active); in assay [2] (setting [7]) it was 31%; in assay [2] (setting [8]), 31%; in assay [2] (at 50.0 µM) it was 91% (active). Moreover, the growth inhibition in assay [3] (setting [7]) was 10%; in assay [3] (setting [8]), 10%; in assay [3] (at 50.0 µM), 89.1% (active); in assay [4] (setting [7]), 22%; in assay [4] (setting [8]), 22%; in assay [4] (at 50.0 µM), 91.2% (active). Moreover, the growth inhibition in assay [5] (setting [7]) was -11%; in assay [5] (setting [8]) it was -11%; in assay [5] (at 50.0 µM) it was 90.3% (active); in assay [6] (setting [7]), 24%; in assay [6] (setting [8]), 24%; in assay [6] (at 50.0 µM), 88.5% (active).
As to `Cc1cc(Cl)ccc1OCC(=O)Oc1c(Cl)c(Cl)c(Cl)c(Cl)c1Cl`, the growth inhibition in assay [1] (setting [7]) is 7%; in assay [1] (setting [8]), 36%; in assay [1] (at 50.0 µM) it was 65.8%; in assay [2] (setting [7]) it was 8%; in assay [2] (setting [8]), 13%; in assay [2] (at 50.0 µM) it was 73% (active). The growth inhibition in assay [3] (setting [7]) is 0%; in assay [3] (setting [8]) it was 42%; in assay [3] (at 50.0 µM), 67.6%; in assay [4] (setting [7]) it was -12%; in assay [4] (setting [8]), 33%; in assay [4] (at 50.0 µM), 42.8%. Further, the growth inhibition in assay [5] (setting [7]) is -6%; in assay [5] (setting [8]), 19%; in assay [5] (at 50.0 µM) it was 68.9%; in assay [6] (setting [7]), 7%; in assay [6] (setting [8]), 50%; in assay [6] (at 50.0 µM), 76% (active).
In the case of `COc1ccccc1/C=C1\S/C(=N/Nc2nc(C)c(C(C)=O)s2)NC1=O`, the growth inhibition is 20% in assay [1] (setting [7]); 29% in assay [1] (setting [8]); -14.6% in assay [1] (at 50.0 µM); 15% in assay [2] (setting [7]); 32% in assay [2] (setting [8]); -3.1% in assay [2] (at 50.0 µM). In addition, the growth inhibition in assay [3] (setting [7]) was 20%; in assay [3] (setting [8]), 39%; in assay [3] (at 50.0 µM), -0.75%; in assay [4] (setting [7]), 20%; in assay [4] (setting [8]), 34%; in assay [4] (at 50.0 µM) it was 5.4%. Further, the growth inhibition in assay [5] (setting [7]) is 17%; in assay [5] (setting [8]), 43%; in assay [5] (at 50.0 µM) it was -18%; in assay [6] (setting [7]) it was 15%; in assay [6] (setting [8]) it was 36%; in assay [6] (at 50.0 µM), -7.7%.
As for `CC(C)(CN1CCCCC1)C(=O)CC(SCCS(=O)(=O)O)c1ccc(Cl)cc1` (configuration not stated), the growth inhibition is 16% in assay [1] (setting [7]); 88% (active) in assay [1] (setting [8]); 19.2% in assay [1] (at 50.0 µM); -4% in assay [2] (setting [7]); 91% (active) in assay [2] (setting [8]); 3.7% in assay [2] (at 50.0 µM). For the same compound, the growth inhibition is -9% in assay [3] (setting [7]); 85% (active) in assay [3] (setting [8]); 39.1% in assay [3] (at 50.0 µM); -1% in assay [4] (setting [7]); 91% (active) in assay [4] (setting [8]); 55.7% in assay [4] (at 50.0 µM). The growth inhibition in assay [5] (setting [7]) was -13%; in assay [5] (setting [8]), 97% (active); in assay [5] (at 50.0 µM), 25.6%; in assay [6] (setting [7]), 1%; in assay [6] (setting [8]) it was 89% (active); in assay [6] (at 50.0 µM), 11.1%.
